aSyn yeast inh = qHTS of alpha-syn Inhibitors; Yeast expressing alpha-synuclein, growth rescue, BacTiter-Glo, 24 h; Potency, µM (titrated, usually from 46.1 µM), for inactives: top-dose growth rescue (activation), hits mostly activators; 370,000 tested, 0.14% active; further: % of control where 0% means no effect; nearly all actives have a fitted effect of over 65% in size
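Galactose-induced alpha-syn yeast (OD600=0.02, raffinose-pregrown) + pinned cpd, 24 hr, 30 deg C; growth by BacTiter-Glo luminescence. Growth restoration scores as activation.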
FUS suppressor = qHTS for Suppressors of FUS Proteinopathy: Primary screen using FUS-linked yeast assay; S. cerevisiae FUS-expressing, growth rescue, OD600, 24 h; Potency, µM (series often up to 76.6 µM), usual class: activators; 390,000 tested, 0.24% active; AID 1347120, 2019;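 further: plate controls were DMSO vehicle for no effect and reference control for full effect; nearly all actives have a fitted effect of over 55% in size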
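S. cerevisiae expressing FUS from galactose induction served as the toxicity model. Growth after 24hr at 30C, read as absorbance at 600 nm, indicates suppression of toxicity; compounds dosed at several concentrations.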
MmCpn inh = Inhibitors of TCP-1 ring complex (TRiC) of Methanococcus maripaludis (MmCpn): qHTS. purified Mm-Cpn ATPase, ADP Transcreener TR-FRET. Potency, µM (titrated, usually from 76.9 µM), inactives show at the top dose activity, negative = inhibition, hits mostly inhibitors. Chaperonin Mm-Cpn (Methanococcus maripaludis). 330,000 tested, 0.031% active; further: on the % scale 0 is the no-effect control and ±100 the full control effect; nearly all actives have a fitted effect of over 80% in size
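ATPase read-out: TR-FRET ADP immunoassay (anti-ADP Eu cryptate vs ADP-d2), ex 320 nm, em 590/665 nm; signal drops as ADP forms. Enzyme 25 nM, ATP 10 uM, 30 min at 37°C after 10 min compound preincubation.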
TDP-43 yeast inh = qHTS of TDP-43 Inhibitors | AID 652104, 2013 | TDP-43 expressing yeast growth rescue, BacTiter-Glo, 24 h | Potency, µM (titrated, usually from 46.1 µM), for inactives: top-dose growth rescue (activation), usual class: activators | 410,000 tested, 1.8% active; further: % of control where 0% means no effect; nearly all actives have a fitted effect of over 50% in size
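Yeast expressing TDP-43 (pregrown in raffinose, seeded at OD600=0.02 in galactose medium) exposed to compounds 24 hr at 30 deg C. Growth read by BacTiter-Glo luminescence; rescue of toxicity appears as increased signal.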
Abeta yeast res = qHTS for compounds that reverse cellular toxicity of Amyloid beta (A-beta) peptide in yeast: Primary Screen; yeast expressing A-beta42, growth rescue, OD600, 48 h; response scale: 0% DMSO, 100% iron-clioquinol control; 410,000 tested, 0.063% active; Potency, µM (series often up to 46.1 µM), usual class: activators; AID 1347071, 2019; further: nearly all actives have a fitted effect of over 55% in size
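Yeast A-beta toxicity model in growth medium with pinned compounds, 48 h at 30 C; growth read as absorbance at 600 nm. Normalized to FeCl3/clioquinol equimolar mix (positive) and DMSO (negative).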
ClpP mod = qHTS Assay for Activators of ClpP; ATP-dependent Clp protease proteolytic subunit (Bacillus subtilis (strain 168)), P80244; Potency, µM (top dose mostly 57.5 µM), inactives show top-dose activity change, negative = active; purified B. subtilis ClpP, FRET peptide cleavage, 20 min; 340,000 tested, 1.9% active; active means well fitted falling curve with a large enough effect; inconclusive means small, poorly fitted or top-dose-only effect; inactive means no such curve, though single readings can be large or run the other way; further: the source files actives as falling curves though it sought activators and does not explain the sign; nearly all actives have a fitted effect of over 65% in size
Target sequence (P80244 whole entry, looked up): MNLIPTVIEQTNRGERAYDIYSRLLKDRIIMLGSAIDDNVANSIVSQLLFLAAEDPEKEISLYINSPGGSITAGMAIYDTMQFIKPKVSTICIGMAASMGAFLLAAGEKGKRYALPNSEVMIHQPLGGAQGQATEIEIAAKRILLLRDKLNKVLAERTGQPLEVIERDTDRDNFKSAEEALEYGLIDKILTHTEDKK
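FRET quenching reversal measured ClpP activation: 10 microg/mL B. subtilis ClpP at pH 8 with the FRET-FV decapeptide, read at 430 nm after 320 nm excitation. The 20-min minus 0-min signal was scaled between DMSO/no-enzyme wells and ADEP (5.8 microM final).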
Starred values were filed as active, the others as inactive; ! = not active in a repeat. A selection: hits, their analogues and other compounds. The true share with any hit is near 3.6%. Unless noted, the call rests on the fitted dose curve; in most records, active means well fitted curve in the direction sought with a large enough effect; inconclusive means small, poorly fitted or top-dose-only effect, or another doubt; inactive means no such curve, though single readings can be large; an effect the other way counts as inactive or inconclusive. Potency means the concentration at half of the fitted maximal effect.

COc1ccc(C(C)(O)c2nc(/C=C/c3ccccc3)cs2)cc1 (stereo not drawn) was read as aSyn yeast inh inconclusive, FUS suppressor inactive, TDP-43 yeast inh 35µM*, Abeta yeast res inconclusive and ClpP mod -23%.
Screening Cc1cc(C(=O)CSc2nnc(Cc3ccccc3)o2)c(C)n1Cc1ccc2c(c1)OCO2 returned aSyn yeast inh -3%, FUS suppressor inactive, MmCpn inh -16%, TDP-43 yeast inh 8%, Abeta yeast res inactive and ClpP mod 3%.
`O=C(NCc1noc2ccccc12)N1CCN(c2ccccc2)CC1` gave FUS suppressor inactive, TDP-43 yeast inh inconclusive, Abeta yeast res inactive and ClpP mod 1%.
For COc1ccc2[nH]c3c(N4CCN(Cc5ccc6c(c5)OCO6)CC4)ncnc3c2c1 the results were aSyn yeast inh -17%, FUS suppressor inactive, MmCpn inh 1%, TDP-43 yeast inh -7%, Abeta yeast res inactive and ClpP mod inconclusive.
For C=CCNC(=O)CN(C(=O)c1csc2ccc(Cl)cc12)c1cccc(Br)c1 the results were FUS suppressor inactive.
CCOC(=O)C1CCN(C(=O)c2sc3nc(-c4ccccc4)cn3c2C)CC1 was read as aSyn yeast inh -2%, MmCpn inh 0%, TDP-43 yeast inh inconclusive, Abeta yeast res inactive and ClpP mod 16%.
For COc1ccc2[nH]c(=O)c(CN(CCO)C(=O)NCc3ccccc3)cc2c1 the results were aSyn yeast inh 3%, FUS suppressor inactive, TDP-43 yeast inh -16%, Abeta yeast res inactive and ClpP mod 25µM*.
`Cc1ccc(N(CC(=O)Nc2cccc(Cl)c2C)S(=O)(=O)c2c(C)noc2C)cc1` gave FUS suppressor inactive, TDP-43 yeast inh 0%, Abeta yeast res inactive and ClpP mod 0%.
`O=C(Cc1ccccc1)NNC(=O)C1CCCC1` gave aSyn yeast inh -5%, FUS suppressor inactive, MmCpn inh -2%, TDP-43 yeast inh -4%, Abeta yeast res inactive and ClpP mod 0%.
For NS(=O)(=O)c1ccc(NC(=O)COC(=O)C2(c3ccccc3F)CCCC2)cc1 the results were aSyn yeast inh 3%, MmCpn inh 0%, TDP-43 yeast inh -4%, Abeta yeast res inactive and ClpP mod 25µM*.
`O=C(/C=C/c1ccc(Cl)cc1Cl)N1CCN(c2ccccc2[N+](=O)[O-])CC1` gave aSyn yeast inh inconclusive, FUS suppressor inactive, MmCpn inh 1%, TDP-43 yeast inh 13µM*, Abeta yeast res inactive and ClpP mod -2%.
`COC(=O)N/N=C/c1ccc(-c2ccccc2Cl)o1` gave aSyn yeast inh 5%, FUS suppressor inactive, MmCpn inh 1%, TDP-43 yeast inh 20µM*, Abeta yeast res inactive and ClpP mod 1%.
`CCOC(=O)C1CCN(C(=O)CSCc2nc(-c3ccc(OCC)cc3)oc2C)CC1` gave aSyn yeast inh 3%, FUS suppressor inactive, MmCpn inh -2%, TDP-43 yeast inh inconclusive, Abeta yeast res inactive and ClpP mod 28µM*.
`Cc1cc(OCCCCN2C(=O)NC(C)(C)C2=O)cc(C)c1Cl` gave FUS suppressor inactive, MmCpn inh -1%, TDP-43 yeast inh 18µM*, Abeta yeast res inactive and ClpP mod 1%.
CCOC(=O)Cc1c(C)nc2c(-c3ccc(Cl)cc3)c[nH]n2c1=O was read as aSyn yeast inh 2%, MmCpn inh 0%, TDP-43 yeast inh 15%, Abeta yeast res inactive and ClpP mod 3.2µM*.

Source: PubChem BioAssay
